MITF primary: blocks human microphthalmia-associated transcription factor; O75030; 650,000 tested, 0.91% active; inhibition, % at 2.6 µM; AlphaScreen MITF homodimerization, bead proximity signal; in the data active = inhibition above about 50%;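 also: 0% = vehicle wells with protein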
GPR151 ag: activates the human receptor GPR151; PathHunter beta-arrestin GPR151 cells, luminescence; 650,000 tested, 1% active; Q8TDV0; activation, % at 11.2 µM; in the data active = activation above about 4.9%;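 also: 0% = median of compound wells and 100% = cells with positive control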
Target sequence (Q8TDV0 whole entry, looked up): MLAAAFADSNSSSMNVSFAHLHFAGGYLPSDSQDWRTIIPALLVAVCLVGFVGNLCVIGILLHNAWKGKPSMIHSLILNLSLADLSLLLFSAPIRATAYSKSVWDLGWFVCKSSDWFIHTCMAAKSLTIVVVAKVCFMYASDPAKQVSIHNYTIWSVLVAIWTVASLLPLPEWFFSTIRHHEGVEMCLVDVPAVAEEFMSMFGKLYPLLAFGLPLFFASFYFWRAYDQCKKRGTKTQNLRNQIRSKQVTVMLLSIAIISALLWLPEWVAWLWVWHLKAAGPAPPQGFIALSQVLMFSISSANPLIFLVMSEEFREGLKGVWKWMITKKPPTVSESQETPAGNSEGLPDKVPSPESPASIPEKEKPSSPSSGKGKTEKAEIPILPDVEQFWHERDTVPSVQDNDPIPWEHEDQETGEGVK
TEAD-YAP inh: TEAD-YAP interaction inhibition. HEK-TIYL cells, TEAD-Gal4/YAP UAS-luciferase luminescence. inhibition, % at 9.12 µM. AID 1259422. 640,000 tested, 1.4% active; in the data active = inhibition above about 32%;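 also: 0% = median of test compound wells and 100% = reference inhibitor wells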
FBW7 activator: activators of human E3 ligase FBW7; Q969H0; AlphaScreen FBW7–phospho-cyclin E peptide binding, activator screen; normalized activity (activation), % at 26.1 µM; 650,000 tested, 0.13% active; AID 1259310; in the data active = normalized activity above about 1.9%;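 also: purified mutant Fbw7 with reduced substrate affinity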
An asterisk follows results filed as active. The list is not random: actives were taken first. Their share in the collection is about 3.5%.

SMILES	MITF primary	GPR151 ag	TEAD-YAP inh	FBW7 activator
Cc1noc(C)c1-c1nc(NCCO)c2ncn(-c3ccsc3)c2n1	4.5	0.9	22.8	-0.2
CS(=O)(=O)c1cncnc1C1CCCN(C(=O)N2CCCC2)C1 (configuration not stated)	6.3	-1.0	-11.2	0.0
COc1ccc(CCNc2cc(N3CCN(S(=O)(=O)N(C)C)CC3)ccc2[N+](=O)[O-])cc1OC	4.9	1.8	38.9*	0.1
O=C(O)C1C2CC=CC2c2cc(Br)cc3c2N1CC1CC=CC31 (configuration not stated)	-5.0	-1.4	0.0	5.5*
NC(=O)c1c(NC(=O)c2cc(Cl)ccc2[N+](=O)[O-])sc2c1CCCCC2	11.8	-0.2	3.8	0.0
COc1ccc(O)c(/C=N\NC(=O)c2n[nH]c([N+](=O)[O-])n2)c1	52.6*	-1.4	4.2	-0.9
Cc1ccoc1C(=O)N1CCCC(CCC(=O)N2CCN(c3ccccn3)CC2)C1 (configuration not stated)	5.0	-0.1	0.1	0.0
CC(C)c1nc(CNC(=O)c2cc(COc3cccc4cnccc34)on2)cs1	3.9	0.0	-6.2	-0.1
CCc1ccc(CN(C)C(=O)Cn2cc(NC(=O)c3ccco3)cn2)nc1	-8.5	0.9	-4.9	-0.1
O=C(CN1C(=O)c2ccccc2C1=O)N1CCN(c2ccc(F)cc2)CC1	26.0	-1.5	-3.2	2.0*
CC(=O)N(C1=C(N2CCCCC2)C(=O)c2ccccc2C1=O)c1ccc(F)c(F)c1	34.5	-2.6	5.5	-0.1
Cc1cc(NC(=O)c2ccccc2)ccc1O	4.4	-5.4	73.2*	0.0
CC(C)CC(=O)NC(c1ccc2c(c1)OCO2)c1ccc2cccnc2c1O (configuration not stated)	22.2	-0.9	84.4*	-0.7
NS(=O)(=O)c1cccc(S(=O)(=O)c2ccccc2)c1	-3.5	-0.5	9.3	0.0
Cn1c(=O)oc2cc(S(=O)(=O)N3CCN(C4CCCCC4)CC3)ccc21	4.5	-1.4	-12.1	-0.1
COc1ccc(OC)c(C2C=C(c3ccc(Cl)cc3)Nc3ncnn32)c1 (configuration not stated)	14.6	0.1	4.0	0.0
CSc1ccccc1C(=O)Nc1nc(-c2ccccn2)cs1	27.6	-1.0	13.8	-2.0
COC(=O)c1c(C)oc2c1cc(NS(=O)(=O)c1ccccc1)c1ccccc12	0.3	1.7	4.5	0.0
CCN(CC)C(=O)C1CCCN(c2nc(NCCN3CCOCC3)c3ncn(-c4ccsc4)c3n2)C1 (configuration not stated)	12.2	0.6	36.2*	0.1
Cc1ccc2c(NC(=O)c3ccccc3F)noc2n1	-7.6	-1.6	-10.3	0.2
COc1ccc(S(=O)(=O)Nc2ccc(OC(=O)c3ccccc3)cc2)cc1	-2.4	-0.7	10.7	0.5
O=C(Oc1cccc(NC(=O)c2ccccc2Cl)c1)c1cccc(S(=O)(=O)N2CCCCC2)c1	-6.4	2.7	54.1*	0.0
CC(O)c1ccc(NC(=O)[C@H]2C[C@@H](c3cccs3)NS(=O)(=O)N2C)cc1 (some centres not stated)	11.4	-1.1	4.2	1.1
CCc1ccc(OCC2c3cc(OC)c(OC)cc3CCN2C(=O)C2CC2)cc1 (configuration not stated)	2.8	2.0	-15.5	-0.1
Cc1nc2ccccn2c1-c1csc(Nc2ccc(Br)cc2Br)n1	1.6	-0.3	55.3*	0.4
SMILES	MITF primary	GPR151 ag	TEAD-YAP inh	FBW7 activator
Cc1cccc(OCCCCN2CCNCC2)c1	13.8	2.2	-3.0	0.0
COc1ccc(C(=O)Nc2sc3c(c2C#N)CCC3)cc1	0.2	-0.2	37.3*	0.1
COc1cccc(NC(=O)Nc2cn(C)c(=O)c3ccccc23)c1	2.5	1.5	0.4	-0.1
CNCCCOc1c(C)cc(Cl)cc1Br	24.2	-1.0	-14.5	-0.4
N#Cc1cccc(-n2ncc3cc(Nc4ccccc4Cl)ccc32)c1	-14.6	-0.6	-7.5	2.0*
COc1ccc(S(=O)(=O)N(Cc2ccccc2)c2ccccc2C(=O)NC2CC2)cc1	3.8	0.5	46.9*	1.6
COc1ccc2c(CNCCc3ccco3)c(C(=O)O)n(Cc3ccccc3F)c2c1	3.9	-0.5	-1.6	0.0
COc1ccccc1NC(=O)CSc1nnc(-c2ccccn2)n1-c1ccccc1OC	15.1	1.8	42.2*	0.0
O=C(N/N=C/c1cccs1)c1cc2ccccc2cc1O	8.6	0.0	-4.1	0.1
CC(C)Oc1ccc(Br)cc1C(=O)N/N=C/c1ccco1	-1.9	0.6	38.5*	0.0
COc1ccc(-c2cc(=O)oc3cc(O)c(Cl)cc23)cc1	-5.3	0.6	19.9	0.0
CCOc1ccc(-c2cc(=O)c3ccccc3o2)cc1	0.6	-1.5	-29.7	0.4
O=C(Nc1noc2ccccc12)c1c(F)cccc1F	-5.8	-11.5	57.2*	-0.1
CC(=O)c1ccc(OCC[N+](C)(C)Cc2ccccc2)cc1	0.9	3.1	2.5	0.1
COc1ccc2c(c1)c(C)c(C)n2CCc1ccc(C)nc1	-6.5	-1.6	50.1*	-0.2
CCOC(=O)CNc1ncnc2scc(-c3ccccc3)c12	1.9	-0.4	35.1*	0.0
O=C(/C=C/c1ccccc1)N1CCN(CCN2C(=O)C3C4C=CC(C4)C3C2=O)CC1 (configuration not stated)	-14.2	-0.6	0.0	0.0
COCCNC(=O)c1ccc2c(c1)N=C(C)c1c(C)ccc(C)c1S2	5.6	0.2	73.8*	0.4
c1ccc(CN=C2NN=C(c3ccccc3)CS2)cc1	5.5	0.8	-26.9	-0.1
CCOCCCNC(=O)c1nnc(-c2ccccc2)o1	7.0	-0.5	-43.1	0.4
Cc1ccc(N=C(NN)c2ccc3ccccc3n2)cc1	36.6	-1.1	92.5*	0.5
O=C(CC1C(=O)NCCN1C1Cc2ccccc2C1)NCCc1cccs1 (configuration not stated)	-9.9	2.4	3.5	-0.1
O=C1C=CC(=NS(=O)(=O)c2ccc(C(=O)O)cc2)C=C1	55.6*	0.3	6.6	0.1
CN1CCCNC1c1ccc(-c2ccc([N+](=O)[O-])cc2)o1 (configuration not stated)	11.3	0.8	4.5	-0.1
O=[N+]([O-])c1ccccc1S(=O)(=O)N1CCN(Cc2cccc(Br)c2)CC1	21.5	1.5	-3.8	-0.1
SMILES	MITF primary	GPR151 ag	TEAD-YAP inh	FBW7 activator
Cc1cccc(N2CC(=O)N/C2=N\c2nc(C)cc(C)n2)c1	4.4	1.3	-11.0	0.1
CCc1nc2sc(C(N)=O)c(N)c2c2c1CCCC2	-15.4	-1.3	38.2*	0.2
Cc1ccc(NS(=O)(=O)c2cc(Br)cc3c2N(C(=O)C2CC2)CC3)cc1	1.8	1.1	39.8*	0.1
CC(=O)OC1c2cc(C)ccc2NC(c2ccc(F)cc2)C1(C)C (configuration not stated)	8.8	0.4	33.8*	-0.2
CC(C)(C)C(=O)Nc1ncc(S(=O)(=O)c2ccc([N+](=O)[O-])cc2)s1	20.1	-1.4	13.3	0.7
CCCNc1nc(N2CCCC2CO)nc2c1ncn2-c1ccccc1 (configuration not stated)	8.2	1.8	36.7*	0.0
COc1cc(/C=C(/C#N)C(=O)Nc2ccc(O)cc2)cc(I)c1O	-6.9	0.3	50.3*	-0.1
